More than one record can exist for a structure, and the calls need not agree. Active and inactive are the calls of the source. Rule for the calls: active = hit-call score of the fitted dose curve at least 0.9, where 1 is the maximum; inactive = score below 0.9.

15 compounds from PubChem BioAssay (EPA / NIEHS) can be followed below.

Read-out in assay [1]: Matrix Metallopeptidase 1 (MMP1), MMP1 (gene 4312)
Briefly: BSK_BE3C_MMP1: BioMAP Diversity Plus: BE3C Assay for Matrix Metallopeptidase 1 (MMP1) Biomarker Activity (AID 2283024). The note with it: primary human bronchial epithelial cells; actives raise or lower the signal. The method, boiled down:
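Human bronchial epithelial cells (BE3C system) exposed to compound for 24 h; MMP1 then quantified by ELISA. Activity was fitted in both directions relative to DMSO.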

The nature of assay [2]: BSK_3C_Vis: BioMAP Diversity Plus: 3C Assay for Morphology Visualization (AID 2283025).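 For AC50: light microscopy image of cell morphology used as background control.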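 Note: fitted both ways so gain or loss versus DMSO counts.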 The note with it: primary human endothelial cells (HUVEC). The method, boiled down:
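Chemicals were added to primary human umbilical vein endothelium, cells were incubated 24 h, and morphology was then visualized by light microscopy. Gain or loss of signal was fitted bidirectionally relative to DMSO.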

Read-out in assay [3]: Pselectin, SELP (gene 6403)
As to the kind of experiment: BSK_4H_Pselectin: BioMAP Diversity Plus: 4H Assay for Pselectin Biomarker Activity (AID 2283026). Particulars: primary human endothelial cells (HUVEC); actives raise or lower the signal. The method in brief:
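ELISA read-out of P-selectin on human umbilical vein endothelium after 24 h of dosing. Values derive from bidirectional fitting relative to DMSO. Parallel SRB protein staining flagged overt cytotoxicity.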

Assay [4] can be described thus: BSK_4H_SRB: Viability Assessment in the BioMAP Diversity Plus: 4H Assay (AID 2283027).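 For AC50: curves fitted both ways versus DMSO so AC50 may be loss or gain.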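 Note: cells exposed to compound for 24 h before staining.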 The note with it: primary human endothelial cells (HUVEC). The method, boiled down: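 Human umbilical vein endothelial cells, 24 h after chemical dosing; total protein measured by 0.1% sulforhodamine B staining after 10% TCA fixation, read at 560 nm. Bidirectional fitting against DMSO.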

Assay [5] can be described thus: BSK_BE3C_SRB: Viability Assessment in the BioMAP Diversity Plus: BE3C Assay (AID 2283028).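 For AC50: fitted both ways so AC50 may mark signal gain or loss versus DMSO.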 The note with it: primary human bronchial epithelial cells. The method, boiled down:
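Human primary bronchial epithelial cells were exposed to test chemicals for 24 h. Total protein in parallel cultures was then measured by staining with 0.1% sulforhodamine B after 10% TCA fixation, with absorbance read at 560 nm. Activity was fitted bidirectionally against DMSO.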

Read-out in assay [6]: Thrombomodulin, THBD (gene 7056)
As to the kind of experiment: BSK_3C_Thrombomodulin: BioMAP Diversity Plus: 3C Assay for Thrombomodulin Biomarker Activity (AID 2283029). Particulars: primary human endothelial cells (HUVEC); actives raise or lower the signal. The method, boiled down:
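Read-out is ELISA of thrombomodulin on human umbilical vein endothelium 24 h after chemical dosing. Gain or loss of signal is scored relative to DMSO. Overt cytotoxicity is checked in parallel cultures by sulforhodamine B staining.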

Read-out in assay [7]: Urokinase-type plasminogen activator receptor (uPAR), PLAUR (gene 5329)
Briefly: BSK_4H_uPAR: BioMAP Diversity Plus: 4H Assay for Urokinase-type plasminogen activator receptor (uPAR) Biomarker Activity (AID 2283030). Particulars: primary human endothelial cells (HUVEC); actives raise or lower the signal. The method in brief:
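Primary human umbilical vein endothelial cells were exposed to chemical for 24 h before cell-surface uPAR was quantified by ELISA. Activity was fitted bidirectionally against the DMSO negative control baseline.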

Read-out in assay [8]: Vascular endothelial growth factor receptor 2 (Homo sapiens) (UniProt P35968)
Briefly: BSK_4H_VEGFRII: BioMAP Diversity Plus: 4H Assay for Vascular endothelial growth factor receptor 2 (VEGFR2) Biomarker Activity (AID 2283031). The note with it: primary human endothelial cells (HUVEC); actives raise or lower the signal. The method, boiled down:
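Primary human umbilical vein endothelial cells in the BioMAP 4H system were dosed with test chemical, and 24 h later VEGFRII was measured by ELISA. Activity was fitted bidirectionally against DMSO as negative control and baseline.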

Assay [9] can be described thus: BSK_3C_SRB: Viability Assessment in the BioMAP Diversity Plus: 3C Assay (AID 2283023).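 Note: fitted both ways against DMSO so a hit may be signal rise or drop.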 Particulars: primary human endothelial cells (HUVEC). The method, boiled down: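 Primary human umbilical vein endothelial cells in the 3C system were read 24 h after compound dosing. Total protein was stained with 0.1% sulforhodamine B after 10% TCA fixation and read at 560 nm, with bidirectional fitting against DMSO as baseline.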

Read-out in assay [10]: Human Leukocyte Antigen - DR isotype (HLADR), HLA-DRA (gene 3122)
Briefly: BSK_BE3C_HLADR: BioMAP Diversity Plus: BE3C Assay for Human Leukocyte Antigen - DR isotype (HLADR) Biomarker Activity (AID 2283032). The note with it: primary human bronchial epithelial cells; actives raise or lower the signal. The method in brief:
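ELISA read-out of HLA-DR on human lung bronchial epithelial primary cells, measured 24 h post-dosing. Both increases and decreases were scored relative to DMSO vehicle.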

`CCCOC(=O)c1ccc(O)cc1`: the result in assay [1], in [2], in assay [3], in [4], in assay [5] and in [6] was inactive. For the same compound, the outcome in assay [7] and in [8] was inactive.
As a reminder, the AC50 is the concentration at which the activity in the assay is half-maximal. Take `O=c1c(-c2ccc(O)cc2)coc2cc(O)ccc12`: the outcome in [9], in [1], in [2], in assay [4], in assay [5] and in [6] was inactive. The outcome in [7], in [8] and in assay [10] was inactive. Besides, the half-maximal activity concentration (AC50) in assay [3] is 20 µM (active).
For the compound `CC(C)(C)c1ccc(O)c(C(C)(C)C)c1`, the concentration at half-maximal activity (AC50) in assay [9] was 9.68 µM (active); in [1], 32.4 µM (active); in assay [2] it was 6.71 µM (active); in assay [4], 12.4 µM (active); in assay [5], 32 µM (active); in assay [7] it was 10.6 µM (active). Also, the AC50 in assay [10] was 28.1 µM (active). In addition, the result in assay [6] and in assay [8] was inactive.
Turning to `C=C(C)C(=O)OCCC(F)(F)C(F)(F)C(F)(F)C(F)(F)C(F)(F)C(F)(F)F`, the outcome in assay [9], in assay [1], in assay [2], in [3], in assay [4] and in [5] was inactive. Moreover, the outcome in [6], in assay [7] and in assay [8] was inactive. Also, the concentration at half-maximal activity (AC50) in assay [4] is 20 µM (active).
Turning to `CCC(C)(C)C1CCC(O)CC1` (stereo not given), the outcome in assay [9], in assay [1], in assay [2], in assay [3], in [4] and in assay [5] was inactive. For the same compound, the result in assay [6], in assay [7], in assay [8] and in [10] was inactive.
On to `CC(C)CCCCCCOC(=O)CCCCC(=O)OCCCCCCC(C)C`, for which the outcome in assay [9], in [1], in assay [2], in assay [4], in [5] and in assay [6] was inactive. Moreover, the outcome in assay [7], in assay [8] and in assay [10] was inactive.
`CC(C)(C)c1cc(C(C)(C)C)c(O)c(C(C)(C)C)c1`: the outcome in [9], in assay [2], in assay [4], in [5], in assay [7] and in [8] was inactive. Further, the AC50 is 10.5 µM (active) in assay [1], 20 µM (active) in assay [3] and 6.29 µM (active) in assay [6].
For the compound `CN(C)C=O`, the outcome in [9], in assay [1], in [2], in assay [4], in assay [5] and in assay [6] was inactive. Further, the result in [7], in assay [8] and in assay [10] was inactive.
With `OC1CCC(C2CCCCC2)CC1` (stereo not given), the outcome in assay [9], in assay [1], in assay [2], in assay [4], in assay [5] and in assay [6] was inactive. Also, the result in [7], in assay [8] and in assay [10] was inactive.
For the compound `N#C[C@@H]1CC(F)(F)CN1C(=O)CNC1CC2CCC(C1)N2c1ncccn1` (stereo not given in full), the AC50 in assay [9] is 8.06 µM (active); in [2] it was 5.57 µM (active). Further, the outcome in [1], in assay [4], in [5], in assay [6], in assay [7] and in [8] was inactive.
For `O=C(O)c1ccccc1C(c1ccc(O)cc1)c1ccc(O)cc1`, the result in assay [9], in assay [1], in assay [2], in [4], in assay [5] and in [6] was inactive. Also, the result in assay [7] and in assay [8] was inactive.
For the compound `O=C(OCCOCCOC(=O)c1ccccc1)c1ccccc1`, the outcome in [9], in assay [1], in assay [2], in [3], in assay [4] and in [5] was inactive. Further, the outcome in assay [6], in assay [7], in [8] and in assay [10] was inactive.
Regarding `CCCCCCCCC(=O)O`, the outcome in assay [9], in [1], in assay [2], in assay [4], in assay [5] and in [6] was inactive. For the same compound, the result in [7], in assay [8] and in [10] was inactive.
As for `CC#C[C@]1(O)CC[C@H]2[C@@H]3CCC4=CC(=O)CCC4=C3[C@@H](c3ccc(N(C)C)cc3)C[C@@]21C`, the AC50 was 0.623 µM (active) in assay [1], 29.9 µM (active) in assay [3], 29.1 µM (active) in assay [4] and 3.97 µM (active) in assay [7]. Also, the result in assay [2], in assay [5], in assay [6] and in assay [8] was inactive.
Take `CC(C)(C)CC(C)(C)c1ccc(O)c(-n2nc3ccccc3n2)c1`: the outcome in assay [9], in [1], in assay [2], in assay [3], in [4] and in assay [5] was inactive. In addition, the outcome in [6], in assay [7] and in assay [8] was inactive.
